Experimental findings from the supplement of paper PMC7669877 are described below.

± gives the uncertainty stated by the source.

This assay deals with Candidatus Liberibacter solanacearum in potato hairy roots. The assay can be described thus: relative CLso titer (% of untreated control); higher = less inhibition of bacterial titer. To be noted: 10 µM; 72 h. The protocol:
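Primary screen of ~220 Spectrum collection (MicroSource) compounds at 10 µM (0.1% DMSO) on Candidatus Liberibacter solanacearum-infected potato hairy roots in multi-well plates (Gamborg B-5 medium, vacuum infiltrated, 21 °C, dark, 72 h). CLso titer was measured by qPCR of 16S rDNA normalised to potato RPL2 (2^-ddCq), pairwise-standardised against untreated controls, averaged over two biological replicates and expressed as % of untreated.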
With `CC(C)(Sc1cc(C(C)(C)C)c(O)c(C(C)(C)C)c1)Sc1cc(C(C)(C)C)c(O)c(C(C)(C)C)c1`, the “relative CLso titer” value worked out at 102 ± 13%.

`CCCCOc1cc(C(=O)NCCN(CC)CC)c2ccccc2n1`: the “relative CLso titer” value came out at 147 ± 76%.

For `C[C@@H](O[C@H]1OCCN(Cc2n[nH]c(=O)[nH]2)[C@H]1c1ccc(F)cc1)c1cc(C(F)(F)F)cc(C(F)(F)F)c1`, the “relative CLso titer” value was 117 ± 51%.

For the molecule `C[C@]12CC[C@@H]3c4ccc(O)cc4CC[C@H]3[C@@H]1CC[C@@H]2OC(=O)CCC1CCCC1`, the “relative CLso titer” value worked out at 150 ± 44%.

As for `Cc1onc(-c2c(Cl)cccc2Cl)c1C(=O)N[C@@H]1C(=O)N2[C@@H]1SC(C)(C)[C@@H]2C(=O)O`, the “relative CLso titer” value was 145 ± 34%.

For `CCS(=O)(=O)CCn1c([N+](=O)[O-])cnc1C`, the “relative CLso titer” value stood at 116 ± 0.28%.

Regarding `CCOC(=O)[C@H](CCc1ccccc1)N[C@@H](C)C(=O)N(CC(=O)O)C1Cc2ccccc2C1`, the “relative CLso titer” value stood at 90.7 ± 30%.

Regarding `COc1cc(NS(=O)(=O)c2ccc(N)cc2)ncn1`, the “relative CLso titer” value worked out at 60.3 ± 11%.

Turning to `Cc1onc(-c2ccccc2Cl)c1C(=O)N[C@@H]1C(=O)N2[C@@H]1SC(C)(C)[C@@H]2C(=O)O`, the “relative CLso titer” value came out at 46.2 ± 1.5%.

In the case of `CN(CCOc1ccc(CC2SC(=O)NC2=O)cc1)c1ccccn1` (stereo not given), the “relative CLso titer” value stood at 87.5 ± 30%.

Consider `C[C@H](CCC(=O)O)[C@H]1CC[C@H]2[C@@H]3C(=O)C[C@@H]4CC(=O)CC[C@]4(C)[C@H]3CC(=O)[C@]12C`, for which the “relative CLso titer” value was found to be 212 ± 78%.

`Nc1ccc(S(=O)(=O)Nc2cnc3ccccc3n2)cc1`: the “relative CLso titer” value was found to be 80.23 ± 0.64%.

As for `CN(C)[C@@H]1C(O)=C(C(N)=O)C(=O)[C@@]2(O)C(O)=C3C(=O)c4c(O)ccc(Cl)c4[C@@H](O)[C@H]3C[C@@H]12`, the “relative CLso titer” value stood at 173 ± 42%.

For the molecule `COc1ccc2c3c1O[C@H]1C[C@@H](O)C=C[C@@]31CCN(C)C2`, the “relative CLso titer” value was 104 ± 28%.

With `CN(C)CCOC(c1ccc(Cl)cc1)c1ccccn1` (stereo not given), the “relative CLso titer” value was 35.2 ± 4.8%.

On to `COC(=O)Nc1nc2cc(C(=O)c3ccccc3)ccc2[nH]1`, for which the “relative CLso titer” value is 84 ± 10%.

For `CN(C)CCC=C1c2ccccc2CCc2ccccc21`, the “relative CLso titer” value worked out at 49 ± 2.5%.

In the case of `C[C@H]1O[C@@H](O[C@H]2[C@@H](O)C[C@H](O[C@H]3[C@@H](O)C[C@H](O[C@H]4CC[C@@]5(C)[C@H](CC[C@@H]6[C@@H]5CC[C@]5(C)[C@@H](C7=CC(=O)OC7)CC[C@]65O)C4)O[C@@H]3C)O[C@@H]2C)C[C@H](O)[C@@H]1O`, the “relative CLso titer” value was found to be 231 ± 140%.

As for `COC(=O)Nc1nc2cc(C(=O)c3cccs3)ccc2[nH]1`, the “relative CLso titer” value is 79.7 ± 6.4%.

`CCOC(=O)CCC(=O)O[C@H]1[C@H](O[C@@H]2[C@@H](C)[C@H](O[C@H]3C[C@@](C)(OC)[C@@H](O)[C@H](C)O3)[C@@H](C)C(=O)O[C@H](CC)[C@@](C)(O)[C@H](O)[C@@H](C)C(=O)[C@H](C)C[C@@]2(C)O)O[C@H](C)C[C@@H]1N(C)C`: the “relative CLso titer” value was 169 ± 3.5%.

With `CS(=O)(=O)OCCCCOS(C)(=O)=O`, the “relative CLso titer” value was determined as 66.9 ± 7.5%.

Turning to `CO[C@@]1(NC(=O)Cc2cccs2)C(=O)N2C(C(=O)O)=C(COC(N)=O)CS[C@@H]21`, the “relative CLso titer” value stood at 130 ± 27%.

Turning to `CC(=O)N[C@@H](CS)C(=O)O`, the “relative CLso titer” value turned out to be 55.7 ± 25%.

With `CC(C)(Oc1ccc(CCNC(=O)c2ccc(Cl)cc2)cc1)C(=O)O`, the “relative CLso titer” value was found to be 153 ± 64%.

`CNC[C@H](O)c1ccc(O)c(O)c1`: the “relative CLso titer” value was determined as 173 ± 86%.

For `Cc1cn([C@H]2C[C@H](N=[N+]=[N-])[C@@H](CO)O2)c(=O)[nH]c1=O`, the “relative CLso titer” value is 52.6 ± 7.3%.

Turning to `COc1cnc(NS(=O)(=O)c2ccc(N)cc2)nc1`, the “relative CLso titer” value was found to be 119 ± 37%.

For `CCN(CC)CCNC(=O)COc1ccc(OC)cc1`, the “relative CLso titer” value is 93.2 ± 2.3%.

With `O=C1c2cccc(O)c2C(=O)c2c(O)cccc21`, the “relative CLso titer” value is 82.5 ± 46%.

Turning to `CCN(CCCCOC(=O)c1ccc(OC)c(OC)c1)C(C)Cc1ccc(OC)cc1` (stereo not given), the “relative CLso titer” value was found to be 94.6 ± 34%.

Regarding `CC1(C)O[C@@H]2C[C@H]3[C@@H]4C[C@H](F)C5=CC(=O)C=C[C@]5(C)[C@H]4[C@@H](O)C[C@]3(C)[C@]2(C(=O)CO)O1`, the “relative CLso titer” value came out at 99.4 ± 17%.

As to `CCN(CC)CCOc1ccc(C(=C(Cl)c2ccccc2)c2ccccc2)cc1`, the “relative CLso titer” value is 42.7 ± 2.2%.

On to `CO[C@@]1(NC(=O)CSCC#N)C(=O)N2C(C(=O)O)=C(CSc3nnnn3C)CS[C@@H]21`, for which the “relative CLso titer” value was determined as 114 ± 30%.

Consider `C/C=C(/C(=C/C)c1ccc(O)cc1)c1ccc(O)cc1`, for which the “relative CLso titer” value came out at 108 ± 17%.

Consider `COc1ccc(O)cc1`, for which the “relative CLso titer” value turned out to be 173 ± 58%.

Regarding `CCN(CC)CCOC(=O)C1(C2CCCCC2)CCCCC1`, the “relative CLso titer” value came out at 90.3 ± 40%.

Consider `CN(C)c1cnccn1`, for which the “relative CLso titer” value came out at 120 ± 27%.

For the molecule `CC(=O)N(O)CCCCCNC(=O)CCC(=O)N(O)CCCCCNC(=O)CCC(=O)N(O)CCCCCN`, the “relative CLso titer” value is 210 ± 59%.

As for `CC(C(=O)O)c1cccc(C(=O)c2ccccc2)c1` (stereo not given), the “relative CLso titer” value was 132 ± 34%.

`C1CCN2C[C@@H]3C[C@@H](CN4CCCC[C@@H]34)[C@H]2C1`: the “relative CLso titer” value was determined as 93.9 ± 8%.
